Inconclusive results are not listed. Activity calls are given as the source filed them. Unless noted, calls come from the whole dose curve; as a rule, active = well fitted curve in the direction sought with a large enough effect; inconclusive = small, poorly fitted or top-dose-only effect, or another doubt; inactive = no such curve, though single readings can be large; an effect the other way counts as inactive or inconclusive.
Columns and labels:
[1] = Cell Viability - LYMP2-001 (AID 921); note: series mostly up to about 92 µM; nearly all actives have a fitted effect of over 70% in size
How it was run: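 Human lymphoblastoid LYMP2-001 cells, 2500 per well, in complete medium, treated 24 h at 37 C. Viability from cellular ATP by CellTiter-Glo luminescence; AC50 from Hill-equation fits of qHTS concentration-response.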

[2] = MultiTox-Fluor Cytotoxicity Assay - LYMP1-001 - Dead Cells (AID 946)
How it was run: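 LYMP1-001 lymphoblastoid cells (2500/well) treated 16 h at 37 C. Dead-cell protease cleavage of bis-AAF-R110 read at Ex/Em 485/520. Normalized to DMSO and 15 uM tetraoctylammonium bromide; AC50 from Hill fits.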

[3] = MultiTox-Fluor Cytotoxicity Assay - LYMP1-001 - Live Cells (AID 947)
[4] = Cell Viability - LYMP1-002 - Assay at 16 hr (AID 948)
How it was run: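 LYMP1-002 human lymphoblastoid cells, 2500/well, were treated with compounds for 16 hr at 37 C in complete medium. Viability was read as intracellular ATP by CellTiter-Glo luminescence, and AC50 was derived from a Hill fit to concentration-response data.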

[5] = MultiTox-Fluor Cytotoxicity Assay - LYMP1-002 - Live Cells (AID 955)
How it was run: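 LYMP1-002 lymphoblastoid cells; 2500 cells/well; 16 hr compound exposure, 37 C; MultiTox-Fluor reagent 60 min RT; live-cell fluorescence Ex/Em=405/510; qHTS concentration-response, Hill-equation AC50; tetraoctylammonium bromide positive control.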

[6] = MultiTox-Fluor Cytotoxicity Assay - LYMP1-002 - Dead Cells (AID 960); note: nearly all actives have a fitted effect of over 60% in size
How it was run: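 Readout: fluorescence at 485/520 from cell-impermeant bis-AAF-R110 cleaved by proteases leaking from damaged cells. LYMP1-002 lymphoblastoid line, 16 hr compound treatment at 37 C, concentration-response in qHTS format; Hill-equation AC50 values.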

[7] = MultiTox-Fluor Cytotoxicity Assay - LYMP1-003 - Dead Cells (AID 961); note: nearly all actives have a fitted effect of over 70% in size
How it was run: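 LYMP1-003 human lymphoblastoid cells (2500/well) exposed to compound 16 h at 37 C in complete medium; dead-cell protease read with bis-AAF-R110 fluorescence (Ex/Em 485/520) after 60 min at room temperature. Normalized to DMSO and 15 uM tetraoctylammonium bromide; AC50 from Hill fit.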

[8] = MultiTox-Fluor Cytotoxicity Assay - LYMP1-003 - Live Cells (AID 962);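 note: cytotoxic hits lower the live-cell protease signal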
How it was run: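 Readout: live-cell fluorescence (Ex/Em=405/510) from GF-AFC cleavage after 60 min MultiTox-Fluor reagent at room temperature. Lymphoblastoid LYMP1-003 cells, 16 hr compound treatment, 37 C. Concentration-response fitted to standard Hill equation for AC50.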

[9] = Cell Viability - LYMP1-003 - Assay at 24 hr (AID 963)
How it was run: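 CellTiter-Glo luminescence (intracellular ATP) read after 24 hr, 37 C compound exposure of 2500 LYMP1-003 human lymphoblastoid cells/well in complete medium; qHTS concentration series; AC50 via standard Hill equation.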

[10] = Cell Viability - LYMP1-003 - Assay at 40 hr (AID 964); note: series mostly up to about 92 µM; nearly all actives have a fitted effect of over 60% in size
How it was run: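 LYMP1-003 lymphoblastoid cells, 2500/well; 5 hr preincubation, 40 hr compound exposure, 37 C; CellTiter-Glo 30 min RT; luminescence; Hill-fit AC50. Positive control tetraoctylammonium bromide.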

[11] = Cell Viability - LYMP2-003 (AID 965);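 note: cells exposed to compounds for 24 h before reading; nearly all actives have a fitted effect of over 50% in size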
How it was run: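 Human lymphoblastoid LYMP2-003 cells, 2500/well, exposed to compounds for 24 h at 37 C in complete medium. Viability read as intracellular ATP by CellTiter-Glo luminescence; AC50 from Hill-equation fits of qHTS concentration-response data.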

[12] = Cell Viability - LYMP2-004 (AID 966); note: nearly all actives have a fitted effect of over 65% in size
How it was run: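 Luminescent ATP read-out (CellTiter-Glo, 30 min RT) after 24 hr compound exposure at 37 C; 2500 lymphoblastoid cells/well, complete medium. Decrease in ATP = cytotoxicity; AC50 from standard Hill model.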

[13] = Cell Viability - LYMP2-005 (AID 967); note: series mostly up to about 92 µM
How it was run: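 Human lymphoblastoid LYMP2-005 cells, 2,500 per well in complete medium, rested 5 h at 37C then compound-treated 24 h at 37C. Intracellular ATP read by CellTiter-Glo luminescence after 30 min at room temperature; AC50 from Hill-equation fits of concentration-response data.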

[14] = Cell Viability - LYMP2-009 (AID 968); note: series mostly up to about 92 µM; nearly all actives have a fitted effect of over 55% in size
[15] = Cell Viability - LYMP2-011 (AID 969); note: nearly all actives have a fitted effect of over 60% in size
How it was run: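 Luminescent ATP read-out (CellTiter-Glo, 30 min RT) after 24 hr compound exposure at 37 C in human lymphoblastoid cells, 2500 cells/well. Decreasing ATP indicates cytotoxicity; AC50 from standard Hill fit.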

[16] = Cell Viability - LYMP2-013 (AID 970); note: series mostly up to about 92 µM; nearly all actives have a fitted effect of over 55% in size
How it was run: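 CellTiter-Glo luminescence (cellular ATP) read after 30 min at RT. Cells: human lymphoblastoid line, 2500/well, 24 hr compound exposure at 37 C. Tetraoctylammonium bromide positive control; AC50 via standard Hill fit of qHTS titrations.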

[17] = target: Pyruvate kinase (Leishmania mexicana) (UniProt Q27686); assay: qHTS Validation Assay for Inhibitors of Leishmania Mexicana Pyruvate Kinase (AID 945)
How it was run: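 Read-out: luminescence from PKLight stop/detection reagent, data normalized to DMSO. Reaction: 0.2 nM E451W LmPYK, 0.5 mM PEP, 0.1 mM ADP, pH 7.2, 1 h room temperature.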

[18] = target: Pyruvate kinase PKM (Homo sapiens) (UniProt P14618); assay: qHTS Assay for Activators of Human Muscle Pyruvate Kinase (AID 954; active = well fitted curve in the direction sought with a large enough effect, not every such curve was filed as active)
How it was run: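 Compound pinned into substrate mix (0.5 mM PEP, 0.1 mM ADP), then 0.1 nM PKM2 added; 1 h, RT. Stop/detection luciferase reagent added, luminescence read. Normalized to no-inhibition and no-enzyme or reference-inhibitor controls.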

[19] = Confirmation and Secondary Assay for Modulators of Hemoglobin Beta Chain Splicing at IVS2 705 locus (AID 930);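 note: HeLa cells stably expressing the EGFP-705 splicing reporter; GFP fluorescence per well restored by corrected splicing of the IVS2-705 intron in EGFP; series mostly up to about 46 µM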
How it was run: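 Secondary splice-site specificity test uses HeLa expressing CMV-driven EGFP interrupted by IVS2-705; cells were treated 2 days at 37C with 500 nM antisense PNA as positive control.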

[20] = Confirmation and Secondary Assay for Modulators of Hemoglobin Beta Chain Splicing at IVS2 654 locus (AID 910);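 note: per-well total GFP intensity by laser scanning cytometry after 2-day treatment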
How it was run: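 HeLa cells stably carrying EGFP interrupted by mutant beta-globin IVS2-654 intron (CMV-driven) were treated with compound for 2 days at 37C; corrected splicing was scored as total peak GFP intensity per well (488 nm excitation, 500-520 nm emission).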

Measured: outcome

Pyruvate kinase (Leishmania mexicana), sequence (Q27686 2-499 E452W): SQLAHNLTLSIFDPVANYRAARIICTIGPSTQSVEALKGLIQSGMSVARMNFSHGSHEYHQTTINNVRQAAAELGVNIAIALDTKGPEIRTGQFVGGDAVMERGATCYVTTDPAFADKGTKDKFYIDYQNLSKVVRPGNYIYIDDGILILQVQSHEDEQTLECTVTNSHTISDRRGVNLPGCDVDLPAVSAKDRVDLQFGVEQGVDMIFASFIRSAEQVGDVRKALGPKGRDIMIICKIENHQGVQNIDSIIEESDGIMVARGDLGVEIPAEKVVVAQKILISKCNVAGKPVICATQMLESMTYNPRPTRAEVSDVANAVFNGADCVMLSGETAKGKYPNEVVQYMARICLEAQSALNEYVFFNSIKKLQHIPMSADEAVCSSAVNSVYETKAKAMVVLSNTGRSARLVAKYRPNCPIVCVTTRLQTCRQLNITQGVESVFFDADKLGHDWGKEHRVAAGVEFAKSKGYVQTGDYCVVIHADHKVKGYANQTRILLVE
Pyruvate kinase PKM (Homo sapiens), sequence (P14618 whole entry, looked up): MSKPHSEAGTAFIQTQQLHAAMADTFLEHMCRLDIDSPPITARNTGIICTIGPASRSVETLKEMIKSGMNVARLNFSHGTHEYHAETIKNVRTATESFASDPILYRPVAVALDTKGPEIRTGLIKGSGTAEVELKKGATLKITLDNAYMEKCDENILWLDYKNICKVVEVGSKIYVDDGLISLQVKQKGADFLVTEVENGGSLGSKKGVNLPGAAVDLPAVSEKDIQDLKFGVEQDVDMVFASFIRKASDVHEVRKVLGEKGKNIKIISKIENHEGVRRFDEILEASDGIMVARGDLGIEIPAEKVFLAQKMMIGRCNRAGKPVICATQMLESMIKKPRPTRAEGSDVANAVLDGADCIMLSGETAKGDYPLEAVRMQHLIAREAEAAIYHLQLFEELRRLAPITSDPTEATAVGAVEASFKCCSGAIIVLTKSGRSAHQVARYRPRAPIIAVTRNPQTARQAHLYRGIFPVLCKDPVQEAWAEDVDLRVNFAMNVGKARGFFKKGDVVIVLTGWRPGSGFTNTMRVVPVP

Cc1ccc(N)cc1O
not listed: [17] | [18] | [19] | [20]
inactive: all other assays above

CC(=O)O[C@H]1C(=O)[C@@]2(C)[C@H]([C@H](OC(=O)c3ccccc3)[C@]3(O)C[C@H](OC(=O)[C@H](O)[C@@H](NC(=O)c4ccccc4)c4ccccc4)C(C)=C1C3(C)C)[C@]1(OC(C)=O)CO[C@@H]1C[C@@H]2O
inactive: [17] | [18]

Nc1ccccc1N
inactive: [2] | [4] | [5] | [6] | [8]

CC(=O)O[C@@H]1CC(C)=C2[C@H]1[C@H](C)CC[C@H]2/C=C(\C)C(=O)O
not listed: [17] | [18] | [19] | [20]
inactive: all other assays above

CC(C)C(N)C(=O)OCCOCn1cnc2c(=O)[nH]c(N)nc21 (centres undefined)
inactive: [19]

CC(C)[N+]1(C)C2CCC1CC(OC(=O)C(CO)c1ccccc1)C2 (centres undefined)
inactive: [20] | [19]

CC(=O)c1cc2c(cc1O)OC(C)(C)C=C2
inactive: [20] | [19]
